Measurements published in PubChem BioAssay (NCI).
The panel holds about 79,000 compounds, 15% with a hit somewhere; the sample as a whole holds those more often. A number with no mark means an inactive call. The source made the active and inactive calls. Cut-off read from the data, not from the text of the source: active = growth inhibition above about 70%; inactive = the rest.

Assay: NCI Yeast Anticancer Drug Screen. Data for the wt1 strain (AID 149);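 note: 0% = growth of vehicle-treated wt1 cultures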
Details: S. cerevisiae wt1 strain (SPY 50644) growth inhibition, stronger effect = higher value
Procedure: Growth inhibition of yeast strains with defined genetic alterations is measured as a screen for potential anti-cancer activity. Selected strains with alterations in DNA damage repair or cell cycle control were exposed to compounds and growth inhibition was measured relative to vehicle treated controls. The strain used in this assay is wt1

| Compound | growth inhibition (at 1.2 µM) | growth inhibition (at 3.7 µM) | growth inhibition (at 11.0 µM) | growth inhibition (at 33.0 µM) | growth inhibition (at 100.0 µM) |
| --- | --- | --- | --- | --- | --- |
| CCCCc1ccc(-n2c(C)c(COC(=O)NC)c(COC(=O)NC)c2C)cc1 | -48% | -44% | -13% | 99% (active) | 91% (active) |
| COC(=O)Nc1cn2ccc(C(Cl)=C(Cl)Cl)cc2n1 | -16% | -21% | -33% | -29% | -33% |
| CC[N+](CC)(CC)c1ccccc1 | -21% | -27% | -28% | -26% | -28% |
| CC1=NOC(=O)/C1=C/c1ccc2c(c1)OCO2 | 5% | 0% | 2% | 6% | 13% |
| N#CC(C#N)=NNc1ccc(S(=O)(=O)O)cc1 | -19% | -18% | -19% | -14% | -3% |
| O=C1C=C(Cl)C(=O)N1c1cccc(Cl)c1 | 12% | 97% (active) | 100% (active) | 99% (active) | 100% (active) |
| COC1=C(N)C(=O)c2nc(-c3nc(C(=O)O)c(C)c(-c4ccc(OC)c(OC)c4O)c3N)ccc2C1=O | 98% (active) | 99% (active) | 99% (active) | 99% (active) | 98% (active) |
| Nc1nc(N)c2nc(CNc3ccc(C(=O)NC(CCC(=O)O)C(=O)O)cc3F)cnc2n1 (stereo not given) | 13% | 12% | 17% | 50% | 78% (active) |
